# In article PMC5869772, “Quantitative profiling of BATF family proteins/JUNB/IRF hetero-trimers using Spec-seq”:
# Assays:
# Test in all cases: Spec-seq (EMSA and sequencing of bound and unbound bands); 100 nM BATFx-JUNB, 1 uM dsDNA library, 50 mM K acetate, 20 mM Tris-acetate, 10 mM Mg acetate, 100 ug/ml BSA, pH 7.9, 10% glycerol, 30 min on ice; native 9% PAGE at 4 C; low values mean tight binding
# Settings in all cases: protein: recombinant;recombinant; tags: N-terminal mCherry-TEV, cleaved off;C-terminal 6His; copies: 1;1; dsDNA, one strand shown
# BATF;JUNB = biological target: T1, BATF;JUNB (human;human, UniProt Q16520;P17275 1-125;148-347, |)
# T1 sequence 1: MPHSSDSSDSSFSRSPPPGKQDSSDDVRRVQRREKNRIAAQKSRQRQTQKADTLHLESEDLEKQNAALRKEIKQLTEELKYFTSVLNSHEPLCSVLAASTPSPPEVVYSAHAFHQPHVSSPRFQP
# T1 sequence 2: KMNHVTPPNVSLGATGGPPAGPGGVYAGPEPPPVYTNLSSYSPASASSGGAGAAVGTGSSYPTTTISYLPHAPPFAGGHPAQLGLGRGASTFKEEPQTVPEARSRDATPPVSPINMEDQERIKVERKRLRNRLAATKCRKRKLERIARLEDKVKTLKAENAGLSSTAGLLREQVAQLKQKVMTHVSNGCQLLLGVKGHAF
# Procedure, shortened: (§1)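 The protein, at 100 nM, was incubated with 1 μM double-stranded degenerate DNA library for 30 min on ice in NEB Cutsmart buffer with 10% glycerol, then resolved by native 9% PAGE at 4 °C. Excised bound and unbound bands were PCR-barcoded and Illumina-sequenced, and each sequence's relative binding energy in kT is −ln of its bound/unbound read-count ratio.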
# BATF2 (bZIP);JUNB = biological target: T2, BATF2 (bZIP);JUNB (human;human, UniProt Q8N1L9;P17275 1-142;148-347, |)
# T2 sequence 1: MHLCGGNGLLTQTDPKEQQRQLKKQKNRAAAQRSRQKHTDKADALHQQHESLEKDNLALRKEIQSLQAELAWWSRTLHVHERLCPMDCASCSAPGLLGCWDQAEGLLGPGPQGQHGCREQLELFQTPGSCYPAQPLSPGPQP
# T2 sequence 2: T1 sequence 2
# Procedure, shortened: as §1
# BATF3;JUNB = biological target: T3, BATF3;JUNB (human;human, UniProt Q9NR55;P17275 1-127;148-347, |)
# T3 sequence 1: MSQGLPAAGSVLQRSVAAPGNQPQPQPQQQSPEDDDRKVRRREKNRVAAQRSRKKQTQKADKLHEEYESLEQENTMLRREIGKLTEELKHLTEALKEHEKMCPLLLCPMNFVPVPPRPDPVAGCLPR
# T3 sequence 2: T1 sequence 2
# Procedure, shortened: as §1
sequence,measurement,setting,value
GATAGTCTCATTTTCACCCCGTGAAATGACGTCATTGTTCCATTACAGTATCTGT,binding signal,BATF;JUNB,-1.05 kT
same,binding signal,BATF2 (bZIP);JUNB,-1.32 kT
same,binding signal,BATF3;JUNB,-1.75 kT
GATAGTCTCATTTTCACCCCGTGAAATGACCCAATTGTTCCATTACAGTATCTGT,binding signal,BATF;JUNB,0.427 kT
same,binding signal,BATF2 (bZIP);JUNB,0.768 kT
same,binding signal,BATF3;JUNB,0.601 kT
GATAGTCTCATTTTCACCCCGTGAAATGACCTCATTGTTCCATTACAGTATCTGT,binding signal,BATF;JUNB,-0.305 kT
same,binding signal,BATF2 (bZIP);JUNB,0.217 kT
same,binding signal,BATF3;JUNB,-0.817 kT
GATAGTCTCATTTTCACCCCGTGAAATGATGTCATTGTTCCATTACAGTATCTGT,binding signal,BATF;JUNB,-0.738 kT
same,binding signal,BATF2 (bZIP);JUNB,-0.708 kT
same,binding signal,BATF3;JUNB,-1.63 kT
GATAGTCTCATTTTCACCCCGTGAAACGGAGTCATTGTTCCATTACAGTATCTGT,binding signal,BATF;JUNB,-0.207 kT
same,binding signal,BATF2 (bZIP);JUNB,0.313 kT
same,binding signal,BATF3;JUNB,0.06 kT
GATAGTCTCATTTTCACCCCGTGAAATGCCTCATTTGTTCCATTACAGTATCTGT,binding signal,BATF;JUNB,0.532 kT
same,binding signal,BATF2 (bZIP);JUNB,1.18 kT
same,binding signal,BATF3;JUNB,1.01 kT
GATAGTCTCATTTTCACCCCGTGAAAGGGAGTCATTGTTCCATTACAGTATCTGT,binding signal,BATF;JUNB,-0.148 kT
same,binding signal,BATF2 (bZIP);JUNB,0.485 kT
same,binding signal,BATF3;JUNB,0.287 kT
GATAGTCTCATTTTCACCCCGTGAAATGAGTTATTTGTTCCATTACAGTATCTGT,binding signal,BATF;JUNB,0.153 kT
same,binding signal,BATF2 (bZIP);JUNB,0.843 kT
same,binding signal,BATF3;JUNB,0.54 kT
GATAGTCTCATTTTCACCCCGTGAAATGAGCCACTTGTTCCATTACAGTATCTGT,binding signal,BATF;JUNB,0.573 kT
same,binding signal,BATF2 (bZIP);JUNB,1.34 kT
same,binding signal,BATF3;JUNB,1.15 kT
GATAGTCTCATTTTCACCCCGTGAAATGACCCATTTGTTCCATTACAGTATCTGT,binding signal,BATF;JUNB,0.311 kT
same,binding signal,BATF2 (bZIP);JUNB,0.823 kT
same,binding signal,BATF3;JUNB,0.67 kT
GATAGTCTCATTTTCACCCCGTGAAAAGAGTCATTTGTTCCATTACAGTATCTGT,binding signal,BATF;JUNB,-0.155 kT
same,binding signal,BATF2 (bZIP);JUNB,0.416 kT
same,binding signal,BATF3;JUNB,0.137 kT
GATAGTCTCATTTTCACCCCGTGAAATGAGTGAGTTGTTCCATTACAGTATCTGT,binding signal,BATF;JUNB,-0.103 kT
same,binding signal,BATF2 (bZIP);JUNB,0.64 kT
same,binding signal,BATF3;JUNB,0.377 kT
